Assay [1] can be described thus: Nuclear factor erythroid 2-related factor 2/antioxidant responsive element (Nrf2/ARE) small molecule agonists: qHTS cell viability counter screen in human keratinocytes (AID 1919968; active = well fitted curve in the direction sought with a large enough effect in the repeat runs; an effect the other way counts as inactive or inconclusive; note: nearly all actives have a fitted effect of over 55% in size; note: potency is the fitted concentration of half-maximal effect). In a few lines:
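In human HaCaT keratinocytes stably expressing an ARE-driven luciferase, compound exposure lasted 23 h at 37 C under 5% CO2. Viable cells are quantified with a protease-based fluorogenic reagent (CellTiter-Fluor) read 1 h after addition.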

Assay [2] can be described thus: Nuclear factor erythroid 2-related factor 2/antioxidant responsive element (Nrf2/ARE) small molecule agonists: luciferase reporter gene qHTS assay in human keratinocytes (AID 1919969). Note: nearly all actives have a fitted effect of over 35% in size. Note: potency is the fitted concentration of half-maximal effect. Background: Reporter assays use an easily measured gene product as a stand-in for the process of interest.
Assay [3] addresses Gonadotropin-releasing hormone receptor (Homo sapiens) (UniProt P30968). The assay can be described thus: Human gonadotropin-releasing hormone receptor (GnRHR) small molecule agonists, calcium flux assay in GnRHR-HEK293 cells (AID 1920063). Note: nearly all actives have a fitted effect of over 35% in size. The essentials:
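Intracellular calcium rise is the read-out: engineered human GnRHR HEK293 cells, dye-loaded, are exposed to DMSO-dissolved compounds and fluorescence at Ex/Em 480/540 is tracked for 3 min.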

Assay [4] has as its target KiSS-1 receptor (Homo sapiens) (UniProt Q969F8). The assay can be described thus: Human kisspeptin (KISS1R) small molecule agonists, calcium flux assay in KISS1R-HEK293 cells (AID 1920064; active = well fitted curve in the direction sought with a large enough effect in the repeat runs; an effect the other way counts as inactive or inconclusive). The essentials:
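Concentration-response testing used 15 concentrations in triplicate on human KISS1R-expressing HEK293 cells. Calcium-dependent fluorescence (Ex/Em 480/540) was followed kinetically for 3 min after compound transfer.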
In general terms: A change in cytosolic calcium serves as a functional read-out for many receptors and channels.

A short description of assay [5]: G protein-coupled receptor (GPCR) small molecule agonists, calcium flux assay: HEK293 wild type cell line counter screen (AID 1920065). The essentials:
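Fluorescence intensity signals activation. After overnight (18 h) culture and a 1 h calcium dye load at 37 C, compounds are added by pin tool and the plate read at 480/540 nm for 3 min in 1 s steps.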

Assay [6] is described as follows: p53 small molecule agonists, cell-based qHTS assay with rat liver microsomes: qHTS cell viability counter screen (AID 1963580). Note: nearly all actives have a fitted effect of over 45% in size. The essentials: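 Counter screen for cytotoxicity under metabolic activation: rat liver microsomes and NADPH, 0.5 mg/mL final each, added with compounds to p53RE-bla HCT-116 cells; 16 h at 37 C, then ATP luminescence read.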
In general terms: In qHTS, concentration-response curves come from the screen itself.

Assay [7] is described as follows: p53 small molecule agonists, cell-based qHTS assay: qHTS cell viability counter screen (AID 1963581). Note: nearly all actives have a fitted effect of over 45% in size. In a few lines: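 Luminescence from CellTiter-Glo, reflecting ATP content, serves as the cytotoxicity measure; it is taken after the 2 h reporter substrate step in HCT-116 p53RE-bla cells dosed for 16 h at 37 C.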
Assay [8] deals with 5-hydroxytryptamine receptor 2A (Homo sapiens) (UniProt P28223). The assay can be described thus: 5-hydroxytryptamine receptor 2A (HTR2A) small molecule antagonists, cell-based qHTS assay (AID 1963586). Note: nearly all actives have a fitted effect of over 45% in size. In a few lines:
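CHO cells stably expressing human HTR2A were plated for 18 h at 37 C, then loaded with calcium dye for 1 h. Compounds were preincubated 5 min at room temperature before DOI (4 nM solution) was added. Kinetic fluorescence was read for 3 min.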

Assay [9] shares this target. The assay can be described thus: 5-hydroxytryptamine receptor 2A (HTR2A) small molecule agonists, cell-based qHTS assay (AID 1963587). Note: nearly all actives have a fitted effect of over 30% in size. In a few lines:
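HTR2A-CHO cells, plated 18 h at 37 C/5% CO2, dye-loaded 1 h at 37 C; compounds in DMSO added by pin tool (agonist mode). Intracellular calcium flux read as kinetic fluorescence on FDSS over 2 min at 1 s intervals.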

Assay [10] deals with Muscarinic acetylcholine receptor M1 (Homo sapiens) (UniProt P11229). The assay can be described thus: Cholinergic receptor muscarinic 1 (CHRM1) small molecule agonists, cell-based qHTS assay (AID 1963589). Note: nearly all actives have a fitted effect of over 35% in size. The essentials:
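Fluorescent calcium dye reports M1 activation in stably transfected CHO cells. Compounds, 15 concentrations, added after 1 h dye loading at 37 C; kinetic reading at 1 sec intervals.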

Assay [11] can be described thus: cAMP Responsive Elements (CRE) small molecule agonists, cell-based qHTS assay (AID 1963590). In a few lines: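 Compound exposure lasted 3 h at 37 C/5% CO2 in CRE-bla HEK 293T cells grown in assay medium with 10% dialyzed FBS and 25 mM HEPES. Reporter signal came from LiveBLAzer B/G FRET substrate, 2 h, room temperature.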
The nature of assay [12]: cAMP Responsive Elements (CRE) small molecule antagonists, cell-based qHTS assay (AID 1963591; active = well fitted inhibition curve with a large enough effect in the signal ratio in the repeat runs, not every such curve was filed as active; the % refers to the signal ratio). The essentials: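 Stimulation used NKH477 at a final 0.25 uM for 3 h in compound-treated CRE-bla HEK293T cells, seeded 18 h beforehand. Reporter activity was measured with LiveBLAzer B/G FRET substrate after 2 h at room temperature.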
For assay [13], the target named is Beta-2 adrenergic receptor (Homo sapiens) (UniProt P07550). The assay can be described thus: Adrenergic beta2 receptor (ADRB2) small molecule antagonists, cell-based qHTS assay (AID 1963592). Note: series mostly up to about 92 µM; nearly all actives have a fitted effect of over 50% in size. The essentials:
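Assay format: CHO-ADRB2 cells, 18-20hr seeding at 37C/5% CO2, then compound plus 1nM isoproterenol agonist mix for 0.5hr RT. Homogeneous time-resolved fluorescence cAMP detection after 1hr, expressed as 665/615 nm ratio.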

Assay [14] shares this target. The assay can be described thus: Adrenergic beta2 receptor (ADRB2) small molecule agonists, cell-based qHTS assay (AID 1963593).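 Note: CHO cells stably overexpressing human ADRB2.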 The essentials:
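CHO cells stably over-expressing ADRB2 were plated overnight at 37C, then dosed with compounds plus a stimulation mix containing 100uM IBMX and 25uM Ro-20-1724 for 0.5hr at room temperature. cAMP was measured by HTRF competition, 1hr.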

In assay [15] the target is Muscarinic acetylcholine receptor M1 (Homo sapiens) (UniProt P11229). The assay can be described thus: Cholinergic receptor muscarinic 1 (CHRM1) small molecule antagonists, cell-based qHTS assay (AID 1963588). Note: nearly all actives have a fitted effect of over 40% in size. In a few lines: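 Compounds were tested at 15 concentrations in three independent runs. Dye-loaded CHRM1-CHO cells were exposed 5 min at room temperature before stimulation by acetylcholine added at 50nM. Intracellular calcium was read kinetically on FDSS for 3 min.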

Assay [16] has as its target D(2) dopamine receptor (Homo sapiens) (UniProt P14416). The assay can be described thus: Dopamine D2 receptor (DRD2) small molecule agonists, cell-based qHTS assay (AID 1963594). Note: nearly all actives have a fitted effect of over 35% in size. The essentials: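 HEK293 cells stably expressing DRD2 were cultured 24 h at 37 C, then given Ro20-1724 (0.1 mM final) and compounds for 10 min at room temperature. NKH477 (200nM) was then added for 30 min. cAMP was read by HTRF.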

Assay [17] shares this target. The assay can be described thus: Dopamine D2 receptor (DRD2) small molecule antagonists, cell-based qHTS assay (AID 1963595; active = well fitted inhibition curve with a large enough effect in the signal ratio in the repeat runs, with a control signal flat; the % refers to the signal ratio). The essentials:
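Antagonist mode in DRD2-HEK293 cells: after compound addition with 0.1 mM Ro20-1724, cells received quinpirole (12 nM) and NKH477 (200 nM) for 30 min at room temperature; HTRF cAMP read after 1 h detection.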

Assay [18] can be described thus: p53 small molecule agonists, cell-based qHTS assay with human liver microsomes: qHTS cell viability counter screen (AID 1963579). Note: nearly all actives have a fitted effect of over 45% in size. The essentials:
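Metabolic activation used human liver microsomes and NADPH, both 0.5 mg/mL final, over 16 hours at 37 C on p53RE-bla cells (4,000/well). Cytotoxicity measured by CellTiter-Glo luminescence, 30 min at room temperature.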

Assay [19] is described as follows: p53 small molecule agonists, cell-based qHTS assay (AID 1963582; active = well fitted activation curve with a large enough effect in the signal ratio in the repeat runs, not every such curve was filed as active; the % refers to the signal ratio). In a few lines: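 After plating, p53RE-bla cells sat 5 h in the incubator; compounds or DMSO vehicle were pinned in; a 16 h incubation at 37 C followed; FRET substrate was added and, 2 h later at RT, fluorescence was measured.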

Our source for the Potency values is PubChem BioAssay (Tox21).

Unmarked numbers belong to inactive results. Inconclusive results are not listed. Active and inactive are the calls of the source. Unless noted, calls come from the whole dose curve.

Sequence of D(2) dopamine receptor (Homo sapiens) (P14416 whole entry, looked up): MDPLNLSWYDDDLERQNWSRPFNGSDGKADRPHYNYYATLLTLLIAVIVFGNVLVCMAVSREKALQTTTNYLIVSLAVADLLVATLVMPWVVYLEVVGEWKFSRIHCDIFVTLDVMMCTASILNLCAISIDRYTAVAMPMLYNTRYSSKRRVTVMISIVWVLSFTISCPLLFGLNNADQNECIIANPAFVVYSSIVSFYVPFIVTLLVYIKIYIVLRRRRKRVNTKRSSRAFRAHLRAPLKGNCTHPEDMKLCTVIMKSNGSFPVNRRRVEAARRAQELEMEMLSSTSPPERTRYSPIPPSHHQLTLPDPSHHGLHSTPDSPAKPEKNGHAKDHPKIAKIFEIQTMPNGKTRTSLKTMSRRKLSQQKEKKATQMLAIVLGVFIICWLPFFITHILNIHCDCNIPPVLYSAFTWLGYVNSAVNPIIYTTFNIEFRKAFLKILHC
Sequence of 5-hydroxytryptamine receptor 2A (Homo sapiens) (P28223 whole entry, looked up): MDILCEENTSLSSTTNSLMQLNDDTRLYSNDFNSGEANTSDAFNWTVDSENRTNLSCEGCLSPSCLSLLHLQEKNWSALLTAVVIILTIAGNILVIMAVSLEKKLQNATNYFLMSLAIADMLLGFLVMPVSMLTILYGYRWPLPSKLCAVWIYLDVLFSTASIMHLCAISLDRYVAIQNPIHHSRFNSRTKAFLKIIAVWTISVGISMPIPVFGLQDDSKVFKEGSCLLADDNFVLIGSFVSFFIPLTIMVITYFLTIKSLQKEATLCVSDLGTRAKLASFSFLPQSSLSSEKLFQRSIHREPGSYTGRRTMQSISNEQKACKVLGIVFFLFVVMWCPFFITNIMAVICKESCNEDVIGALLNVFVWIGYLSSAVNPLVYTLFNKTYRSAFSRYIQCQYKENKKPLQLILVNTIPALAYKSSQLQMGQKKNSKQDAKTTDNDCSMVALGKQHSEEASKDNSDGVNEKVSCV
Sequence of Gonadotropin-releasing hormone receptor (Homo sapiens) (P30968 whole entry, looked up): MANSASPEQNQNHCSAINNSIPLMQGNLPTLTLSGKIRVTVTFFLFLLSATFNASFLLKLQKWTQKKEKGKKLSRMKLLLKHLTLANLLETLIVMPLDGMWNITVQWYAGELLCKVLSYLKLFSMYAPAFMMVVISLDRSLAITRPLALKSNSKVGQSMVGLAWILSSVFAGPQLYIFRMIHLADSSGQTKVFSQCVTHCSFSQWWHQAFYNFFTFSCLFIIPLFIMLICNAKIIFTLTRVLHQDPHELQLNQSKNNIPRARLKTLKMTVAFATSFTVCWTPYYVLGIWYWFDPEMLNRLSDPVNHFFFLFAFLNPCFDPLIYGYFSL
Sequence of Beta-2 adrenergic receptor (Homo sapiens) (P07550 whole entry, looked up): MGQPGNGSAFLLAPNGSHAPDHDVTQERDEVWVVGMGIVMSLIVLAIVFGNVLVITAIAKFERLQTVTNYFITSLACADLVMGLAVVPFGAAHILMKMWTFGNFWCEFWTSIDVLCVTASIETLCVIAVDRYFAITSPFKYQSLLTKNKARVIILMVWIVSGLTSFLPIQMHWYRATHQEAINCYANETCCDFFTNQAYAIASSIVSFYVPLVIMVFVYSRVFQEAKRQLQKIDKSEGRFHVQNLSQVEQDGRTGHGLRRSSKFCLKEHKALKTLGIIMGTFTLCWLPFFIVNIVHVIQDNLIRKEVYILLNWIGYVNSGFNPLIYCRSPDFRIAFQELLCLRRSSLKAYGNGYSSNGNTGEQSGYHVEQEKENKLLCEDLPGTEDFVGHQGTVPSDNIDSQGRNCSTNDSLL
Sequence of Muscarinic acetylcholine receptor M1 (Homo sapiens) (P11229 whole entry, looked up): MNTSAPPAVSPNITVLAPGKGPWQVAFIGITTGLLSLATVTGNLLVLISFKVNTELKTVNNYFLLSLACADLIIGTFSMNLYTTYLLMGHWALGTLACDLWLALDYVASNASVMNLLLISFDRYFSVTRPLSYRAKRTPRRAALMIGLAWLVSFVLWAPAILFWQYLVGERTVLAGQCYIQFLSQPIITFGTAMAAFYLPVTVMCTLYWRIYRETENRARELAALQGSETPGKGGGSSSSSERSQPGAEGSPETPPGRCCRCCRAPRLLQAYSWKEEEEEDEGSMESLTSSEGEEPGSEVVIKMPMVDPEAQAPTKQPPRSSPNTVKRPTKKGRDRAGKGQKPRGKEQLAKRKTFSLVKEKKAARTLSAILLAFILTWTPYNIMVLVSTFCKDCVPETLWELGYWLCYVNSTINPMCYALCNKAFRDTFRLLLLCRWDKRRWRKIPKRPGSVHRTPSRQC
Sequence of KiSS-1 receptor (Homo sapiens) (Q969F8 whole entry, looked up): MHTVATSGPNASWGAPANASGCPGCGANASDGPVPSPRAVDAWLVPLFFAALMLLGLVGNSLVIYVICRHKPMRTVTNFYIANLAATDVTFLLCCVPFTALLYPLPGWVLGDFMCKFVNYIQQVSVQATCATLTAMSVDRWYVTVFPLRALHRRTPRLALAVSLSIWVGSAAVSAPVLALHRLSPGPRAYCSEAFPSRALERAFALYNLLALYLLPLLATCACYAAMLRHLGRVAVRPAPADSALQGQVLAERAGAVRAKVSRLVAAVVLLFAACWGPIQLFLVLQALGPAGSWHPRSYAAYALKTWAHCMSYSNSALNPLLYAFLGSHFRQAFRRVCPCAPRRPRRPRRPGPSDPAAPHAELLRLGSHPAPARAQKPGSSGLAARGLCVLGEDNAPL

Turning to `O=C(c1ccccc1)C1CCC1`, the Potency result in assay [1], in assay [2], in [3], in assay [4], in assay [5] and in [6] was “inactive” throughout. Moreover, the Potency result in [7], in assay [8], in assay [9], in assay [10], in [11] and in assay [12] was “inactive” throughout. The Potency entry in assay [13] and in [14] was “inactive” each time.

As for `OCC1CC=CCC1` (stereo not given), the Potency result in assay [1], in assay [2], in assay [3], in assay [4], in [5] and in [6] was “inactive” each time. The Potency entry in [7], in [8], in [9], in assay [15], in [10] and in assay [11] was “inactive” throughout. Moreover, the Potency entry in assay [12], in assay [13], in assay [14], in assay [16] and in [17] was “inactive” throughout.

For the compound `CCCCN(CCO)CCCC`, the Potency entry in assay [1], in [2], in [3], in assay [4], in assay [5] and in assay [18] was “inactive” each time. The Potency entry in [8], in assay [9], in assay [15], in assay [11], in [12] and in assay [13] was “inactive” throughout. The Potency result in assay [16] and in assay [17] was “inactive” in each case.

Turning to `C/C(C=O)=C\c1ccccc1`, the Potency entry in [1], in assay [2], in assay [3], in assay [4], in assay [5] and in assay [6] was “inactive” throughout. The Potency entry in assay [7], in assay [8], in assay [9], in [15], in assay [10] and in assay [11] was “inactive” throughout. In addition, the Potency entry in assay [12], in assay [13] and in assay [17] was “inactive” throughout.

Consider `O=C(Cl)c1ccc([N+](=O)[O-])cc1`, for which the Potency entry in assay [1], in assay [2], in [3], in assay [4], in [5] and in assay [6] was “inactive” each time. Besides, the Potency entry in assay [7], in assay [8], in assay [9], in [15], in assay [10] and in [11] was “inactive” in each case. The Potency entry in assay [12], in assay [13], in [16] and in assay [17] was “inactive” in each case.

For the compound `Nc1ccccc1Nc1ccccc1`, the figures for the Potency in assay [1] and in assay [2] were 48.7 µM (active) and 21.8 µM (active), respectively. The Potency entry in assay [3], in [4], in assay [5], in assay [18], in assay [8] and in assay [9] was “inactive” in each case. The Potency result in [15], in assay [10], in assay [12], in assay [16] and in [17] was “inactive” throughout.

Regarding `CC(=O)C(=O)CC(C)C`, the Potency entry in [1], in [2], in [3], in [4], in assay [5] and in assay [6] was “inactive” each time. Further, the Potency entry in [7], in assay [8], in assay [9], in [15], in [11] and in [12] was “inactive” in each case. In addition, the Potency result in assay [13], in assay [14], in assay [16] and in [17] was “inactive” in each case.

For the compound `CN(C)[C@@H]1C(=O)C(C(N)=O)=C(O)[C@@]2(O)C(=O)C3=C(O)c4c(O)cccc4C[C@H]3C[C@@H]12`, the Potency entry in [1], in [2], in assay [3], in [4], in assay [5] and in assay [6] was “inactive” in each case. Moreover, the Potency entry in assay [19], in assay [8], in assay [9], in assay [15], in [10] and in assay [13] was “inactive” each time. The Potency entry in [14], in assay [16] and in assay [17] was “inactive” in each case.
